# Rows were chosen to be rich in hits. Some 19% of all compounds tested hit in one or more screens of this group.
# IL1B secr inh: inhibitors of inflammasome signaling (IL-1 beta secretion). THP-1 LPS/ATP IL-1B secretion, AlphaLISA, 16 h; active compounds read low. hit rate 4.7% among 360,000. activity change, % at 57.5 µM. AID 743279; in the data active means activity change below about -50%; inconclusive means mostly about -30% to -49%
#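 THP-1 cells pretreated 1 hr with compounds (up to 57.5 uM final), then stimulated with LPS (250 ng/mL final) plus ATP (1.25 mM final); secreted IL-1B measured by AlphaLISA after 16 hr, decreased signal indicating inhibition.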
# DT40 TDP1 CPT: DT40-hTDP1 cell growth loss with CPT. hit rate 12% among 420,000. Potency, µM (series often up to 46.2 µM), without a hit: top-dose activity change, negative = growth inhibition, hits mostly inhibitors. chicken DT40 Tdp1-/-;hTDP1 cells + 20 nM CPT, ATP luminescence, 48 h. AID 686979; further: potency means the concentration at half of the fitted maximal effect; nearly all actives have a fitted effect of over 55% in size
#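 Chicken DT40 Tdp1-/- cells complemented with human TDP1, 400 cells/well, exposed to compounds plus 20 nM camptothecin for at least 48 h at 37 C; viability read as ATP content by CellTiter-Glo luminescence.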
# HT1080-NT tox: kills 2HG-producing HT-1080-NT fibrosarcoma cells. HT-1080-NT fibrosarcoma viability, CellTiter-Glo ATP luminescence, 48 h. Potency, µM (top dose mostly 46.1 µM), for the others: at the top dose activity, negative = less viability, usual class: cytotoxic. hit rate 1.6% among 360,000. AID 686970;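 further: NT is the 2HG producing partner of a matched IDH1 knockdown line; potency means the concentration at half of the fitted maximal effect; 0% = DMSO-treated cells and -100% = media-only wells without cells; nearly all actives have a fitted effect of over 55% in size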
#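 Toxicity toward the 2HG-producing NT line was scored as %Activity, normalised to DMSO and no-cell wells, from CellTiter-Glo luminescence after 48 hours' treatment.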
# TDP1 cell noCPT: qHTS for Inhibitors of human tyrosyl-DNA phosphodiesterase 1 (TDP1): qHTS in cells in absence of CPT. DT40 Tdp1-/- hTDP1 cells, no CPT, ATP luminescence, 48 h. Potency, µM (highest dose often 46.2 µM), inactives show top-dose activity change, negative = growth inhibition, hits mostly inhibitors. AID 686978, 2013. hit rate 15% among 420,000; further: potency means the concentration at half of the fitted maximal effect; nearly all actives have a fitted effect of over 55% in size
#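 No-CPT arm: Tdp1-/-;hTDP1 DT40 cells (400/well) plus compounds, incubated ≥48 hr at 37 °C. Readout CellTiter-Glo luminescence.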
# HT1080 IDH1KD tx: toxicity to HT-1080 IDH1 knockdown cells (counter line); HT-1080 IDH1 knockdown viability, ATP luminescence, 48 h; Potency, µM (series often up to 46.1 µM), inactives show at the highest dose activity, negative = toxicity, most hits filed as cytotoxic; hit rate 2% among 360,000;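 further: potency means the concentration at half of the fitted maximal effect; 0% = DMSO wells and -100% = cell-free medium wells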
#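 CellTiter-Glo luminescence after 48 h compound exposure at 37 degrees C of IDH1-knockdown HT-1080 cells in 5% FBS RPMI. %Activity scaled between DMSO wells and cell-free media wells, with curves fitted and assigned curve classes.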
# Active calls of the source: *; ? = inconclusive; · = not tested or not shown; [ ] = another dose, or the depositor's remark. Unless noted, the call rests on the fitted dose curve; in most records, active means well fitted curve in the direction sought with a large enough effect; inconclusive means small, poorly fitted or top-dose-only effect, or another doubt; inactive means no such curve, though single readings can be large; an effect the other way counts as inactive or inconclusive. Unless noted, on the % scale 0 is the no-effect control and ±100 the full control effect.
SMILES,IL1B secr inh,DT40 TDP1 CPT,HT1080-NT tox,TDP1 cell noCPT,HT1080 IDH1KD tx
COCCCNC(=O)c1c[nH]c2ccc(S(=O)(=O)N(C)c3ccccc3C)cc2c1=O,21,?,3%,?,10%
CC(NC(=O)Nn1cnnc1)(C(F)(F)F)C(F)(F)F,10,5%,0%,7%,29%
O=C(Cc1ccc(-n2c(=O)[nH]c3ccsc3c2=O)cc1)N1CCN(c2ccc(Cl)cc2)CC1,-75*,?,-13%,?,-9%
Cc1ccc(S(=O)(=O)Nc2nc(C)c(C)s2)cc1,-7,-2%,9%,13%,12%
CCCN(CCC)S(=O)(=O)c1ccc(C(=O)Nc2nnc(-c3cc(OC)cc(OC)c3)o2)cc1,4,5.8µM*,?,4.6µM*,?
CN1CCN(S(=O)(=O)c2cccc(C(=O)Oc3ccccc3Cl)c2)CC1,10,-6%,13%,-11%,9%
O=C1NC(=O)C(Cc2ccccc2F)(C2CCN(Cc3cccn3-c3cccnc3)CC2)N1 (stereo unspecified),·,8%,·,-21%,·
O=C(N/N=C/c1ccccc1C(=O)O)c1cccc(S(=O)(=O)N2CCCCC2)c1,15,-5%,7%,8%,-1%
COc1ccc(-c2cc(NC=O)c3ncc(-c4cccc(C(=O)NCCN(C)C)c4)n3c2)c(OC)c1,-3,3.3µM*,18µM*,3.7µM*,23µM*
c1ccc(Oc2ccccc2-c2cc(NCCc3cccnc3)n3nccc3n2)cc1,17,18µM*,?,?,1%
O=C(Cc1ccccc1)NC(NC(=S)Nc1cc(Cl)ccc1Cl)C(Cl)(Cl)Cl (stereo unspecified),24,-26%,-14%,23µM*,-24%
CCCOc1ccc(F)cc1-c1cc(C(=O)NCc2cccc(Cl)c2)[nH]n1,-16,23µM*,-24%,?,?
C=CC[C@@H](CC(=O)N(CCO)Cc1ccccc1)C(=O)N[C@@H](COC(=O)[C@H](CC=C)CC(=O)OC(C)(C)C)Cc1c[nH]c2ccccc12,-72*,?,?,?,?
CN(C)C(=S)Nn1c(-c2ccccc2)nc2ccccc2c1=O,5,-5%,21%,-23%,25%
Cc1ccc2nc(-c3ccc(NC(=O)COc4ccccc4C(C)(C)C)cc3)sc2c1,·,-30%,·,?,·
O=C(O)CCCCCN1C(=O)C(O)=C(C(=O)/C=C/c2ccccc2)C1c1ccccc1[N+](=O)[O-] (stereo unspecified),23,-14%,11%,-2%,1%
NC(=O)COc1ccccc1C(=O)Nc1ccccc1,·,2%,·,2%,·
CCOC(=O)N1CCN(C(=O)CN(c2ccccc2OC)S(=O)(=O)c2ccc(OC)cc2)CC1,-5,-3%,-1%,-21%,2%
CO[C@H]1C[C@@H]2CC[C@@H](C)[C@@](O)(O2)C(=O)C(=O)N2CCCC[C@H]2C(=O)O[C@H]([C@H](C)C[C@@H]2CC[C@@H](O)[C@H](OC)C2)CC(=O)[C@H](C)C=C(C)[C@@H](O)[C@@H](OC)C(=O)[C@H](C)C[C@H](C)/C=C/C=CC=C1C,·,0.0024µM*,·,0.0047µM*,·
CCCCOC(=O)c1ccc(NC(=O)CN2C(=O)NC3(CCCCCC3)C2=O)cc1,?,10µM*,5%[9.24 µM],8.2µM*,?
Brc1cccc(-c2nnc(SCc3ccon3)n2-c2ccccc2)c1,-15,?,-2%,15µM*,-21%
CCOc1ccc(CN2CCN(Cc3[nH]c4ccc(OC)cc4c3C)CC2CCO)cc1 (stereo unspecified),-66*,?,?,?,?
Cc1nn(C)c(C)c1S(=O)(=O)N1CCCC(C(=O)N2CCN(c3ccccc3)CC2)C1 (stereo unspecified),16,16µM*,-1%,23µM*,2%
O=C(COc1ccc(Br)cc1Br)NC1CCCC1,-22,4.1µM*,?,?,-14%
O=C(CSc1nnc(-c2ccc(F)cc2)o1)NC1CCCC1,17,-20%,7%,-29%,6%
SMILES,IL1B secr inh,DT40 TDP1 CPT,HT1080-NT tox,TDP1 cell noCPT,HT1080 IDH1KD tx
Cn1c(SCC(=O)NCc2ccco2)nnc1C1CCCC1,12,-1%,25%,4%,12%
OCCCCNCc1ccc(OCc2ccccc2)cc1,-1,?,-4%,?,-8%
O=C(COc1ccc(Cl)cc1Cl)NC1CCSC1=O (stereo unspecified),-14,-24%,1%,-17%,10%
CC1(C)CCC(c2ccc(Cl)cc2)=C(CN2CCN(c3ccc(C(=O)NS(=O)(=O)c4ccc(N[C@H](CCN5CCOCC5)CSc5ccccc5)c(S(=O)(=O)C(F)(F)F)c4)cc3)CC2)C1,·,0.45µM*,·,0.32µM*,·
CCCCn1c(N)c(N(CCC(C)C)C(=O)c2ccc([N+](=O)[O-])s2)c(=O)[nH]c1=O,53,23µM*,-17%,?,-14%
COCCCNC(=O)CN(c1cc(Cl)ccc1OC)S(C)(=O)=O,0,11%,18%,-10%,19%
COc1ccc(CCN(C)CCCOc2ccc(S(=O)(=O)c3[nH]c4ccccc4c3C(C)C)cc2)cc1OC,·,13µM*,·,9.4µM*,·
Cc1nc2c(c(C)nn2-c2ccccc2)c(C)c1CCC(=O)NCCc1ccccc1,·,21µM*,·,21µM*,·
CC(=O)c1ccc(N2C(=O)N(Cc3cc(C)ccc3C)c3ccccc3S2(=O)=O)cc1,·,23µM*,·,18µM*,·
O=C(COC(=O)c1c[nH]c2ccccc12)Nc1ccc([N+](=O)[O-])cc1,35,-20%,-4%,?,0%
CCc1nnc(NC(=O)[C@@H]2CCCN2C(=O)c2cccs2)s1,·,4%,·,3%,·
CCN(CC)CCN(C(=O)c1ccc2c(c1)CCCC2)c1nc2cc(OC)c(OC)cc2s1,-82*,23µM*,-2%,-25%,-13%
Cc1nc(NC(=O)c2ccccc2)sc1-c1csc(N)n1,0,?,-19%,?,?
COc1ccc([C@@H]2CC=C(C(=O)O)CN2S(=O)(=O)c2ccc(C)cc2)cc1OC,23,-11%,11%,-13%,10%
CCc1n[nH]c(=S)n1/N=C/c1cc(Br)c(OC)cc1OC,15,-5%,-3%,-14%,2%
CCOc1ccccc1C(=O)Nc1c(NC)c2ccccc2oc1=O,·,0%,·,?,·
CCc1ccccc1Nc1ncnc2c1cnn2-c1ccc(Cl)cc1,·,16µM*,·,?,·
CCc1cccc(C)c1NC(=O)c1cc(CN2CCCC2)on1,·,1%,·,-19%,·
